Lmaj promast = reduces viability of Leishmania major promastigotes; resazurin fluorescence viability; inhibition, % at 10 µM; hit rate 9% among 200,000; AID 1063; in the data active means inhibition above about 50%;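 further: promastigotes grown with compound for 44 hours at 28 °C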
WT yeast gro inh = growth inhibition of WT yeast, mitochondrial fusion screen. mitochondrial fusion phenotypic screen, WT strain. inhibition, % at 10 µM. hit rate 2.1% among 190,000; in the data active means inhibition above about 58%; tested in S. cerevisiae
CHOP inhibitor = CHOP inhibition in unfolded protein response; hit rate 3.8% among 220,000; CHO-K1 CHOP-promoter luciferase, tunicamycin-induced, 15-18 h; inhibition, % at 10 µM;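 active means compounds that reduced the stress-induced luciferase reporter signal by more than about 70% of percent inhibition, limit read from the data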;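 further: 0% = tunicamycin plus vehicle and 100% = wells without tunicamycin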
RAM network inh = yeast RAM network inhibition; S. cerevisiae dse1pr::URA3 reporter, 5-FOA growth OD615, 2 d; analog-sensitive cbk1-as2 kinase mutant strain; inhibition, % at 50 µM; hit rate 1.8% among 190,000; AID 868;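 active means inhibition above a set limit, 3 SD over mean compound inhibition, cut at about 8.4% in these data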;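 further: 0% = DMSO-only wells with no growth and 100% = 10 µM 1-NA-PP1 full growth; inhibition rescues growth on 5-FOA so higher OD means more RAM inhibition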
* = called active by the depositor; . = no result shown. The list is not random: actives were taken first. Their share in the collection is about 13%.

SMILES	Lmaj promast	WT yeast gro inh	CHOP inhibitor	RAM network inh
O=C(NCC(c1cccnc1)N1CCN(c2ccccc2F)CC1)c1ccccc1 (stereo not given)	83.5*	1.5	-7.8	0.8
Cc1cc(Cl)ccc1OCC(=O)NCCOc1nc(N2CCOCC2)nc(N2CCOCC2)n1	-3.9	22.3	1.3	0.5
CCOC(=O)C(C(=O)Nc1ccccn1)C1CCCCC1 (stereo not given)	-5.8	23.7	25.1	1.6
O=C(N/C=C/n1cnc2cc(C(F)(F)F)ccc21)c1ccccc1F	0.3	14.1	1.8	0.3
CN(C1=NS(=O)(=O)c2ccccc21)c1ccc(OC(=O)c2ccncc2)cc1	2.6	-7.8	17.2	3.1
C/C(=N\Nc1nc(N)cc(Cl)n1)c1cccc(N)c1	-1.9	-5.5	3.3	1.0
CCOc1ccc(NC(=O)CN(C)Cc2cc(=O)n3c(-c4ccccc4)csc3n2)cc1OCC	8.6	-10.8	9.1	0.0
CCOc1c(Br)cc(C(N)=O)cc1OCc1ccccc1	-1.3	12.0	18.1	0.7
Brc1ccccc1OCCCCCN1CCOCC1	92.9*	19.4	-3.0	-0.5
O=C(CN1CCN(c2ccc(F)cc2)CC1)c1ccc2c(c1)OCO2	88.5*	-4.1	18.5	-0.5
CC(=O)Nc1ccc(NC(=O)CN(c2cc(Cl)ccc2Cl)S(C)(=O)=O)cc1	-1.5	-0.7	-3.2	-1.4
COC(=O)Nc1ccc(S(=O)(=O)N2CCC(C)CC2)cc1	-9.1	-55.1	-0.7	-0.8
Cc1cc(=O)[nH]c(SCC(=O)N2CCN(C(c3ccccc3)c3ccccc3)CC2)n1	14.9	13.0	73.7*	1.8
COC(=O)C1=CN(C(C)C)C=C(C(=O)OC)C1c1cc2c(cc1Br)OCO2	99.9*	6.4	-13.7	2.7
O=C(OCCN1CCCCC1)c1ccccc1Cl	0.6	-26.1	-8.7	0.3
O=C(Nc1nnc(-c2ccc(F)cc2)s1)Nc1ccccc1F	.	.	-4.7	.
CC(NC(=O)/C=C/c1ccco1)c1nc2ccccc2n1Cc1ccccc1F (stereo not given)	9.4	1.3	-9.5	1.0
O=C(c1nn2c(C(F)(F)F)cc(-c3cccs3)nc2c1Br)N1CCCc2ccccc21	69.5*	-5.9	10.6	5.2
O=C(c1ccc(Br)s1)N1CCN(Cc2ccc3c(c2)OCO3)CC1	81.9*	12.6	51.8	1.8
CC/C(=N/O)C(=O)c1ccc(Br)cc1	-4.1	1.9	36.4	0.4
O=C(c1ccc2c(c1)OCO2)N(Cc1cccs1)C1(C(=O)NC2CCCCC2)CCCCC1	31.3	62.1*	38.4	3.1
CN1/C(=C\C(=O)Nc2ccc(Cl)cc2)C(C)(C)c2ccccc21	16.8	79.3*	38.5	-1.5
COC(=O)c1ccccc1NC(=O)/C=C/c1ccco1	-6.8	8.4	10.8	3.6
CCOC(=O)c1c(/N=C/c2cc(OC)cc([N+](=O)[O-])c2O)sc(C)c1C	17.8	15.7	22.1	9.5*
COc1ccc(N=Cc2nc(-c3ccccc3)oc2OC(=O)c2ccccc2)cc1	-7.1	4.6	30.1	2.2
SMILES	Lmaj promast	WT yeast gro inh	CHOP inhibitor	RAM network inh
N#CC(Sc1ccccn1)c1ccc(Cl)cc1 (stereo not given)	-2.6	73.1*	-5.2	0.5
Cc1ccsc1/C=N/NC(=O)CSCc1ccc(Cl)cc1	0.9	15.0	92.1*	1.5
C=CCOc1nc2c(c(=O)n(C)c(=O)n2C)n1Cc1c(Cl)cccc1Cl	64.3*	-0.7	85.6*	0.9
COc1ccc(OCC(=O)N/N=C(/C)Cc2ccccc2)cc1	-2.2	-18.2	15.7	4.4
O=C(O)c1cccc(CSc2nnc(-c3ccco3)o2)c1	-4.9	-1.6	7.3	1.9
CC(C)Cn1c(N)c(C(=O)COC(=O)c2cc(C3CC3)nc3ccccc23)c(=O)n(C)c1=O	57.3*	33.9	27.0	0.9
CC(C)(C)c1ccc(-c2csc(NC(=O)CN3C(=O)NC4(CCCCC4)C3=O)n2)cc1	98.7*	-18.0	30.9	2.6
O=C(CCc1nc2ccccc2n1-c1ccccc1)NCCO	55.7*	11.6	-16.8	2.1
N#CCc1cnc2ccccc2n1	.	.	6.2	.
COc1ccc(-c2nn(-c3ccccc3)cc2C(=O)N2c3ccc(C)cc3C3CN(C)CCC32)cc1 (stereo not given)	59.1*	12.3	56.7	0.0
Cc1ccc(OC(=O)c2sc3ncn(C)c(=O)c3c2C)cc1	25.0	5.9	11.0	3.8
O=C(c1cc2ccccc2o1)N1CCC(N2CCC(C(=O)N3CCCC3)CC2)CC1	50.0*	28.2	2.9	2.9
C=CCN(c1cccc(C(F)(F)F)c1)S(=O)(=O)c1cccc(C(=O)OCC(=O)NCCC)c1	-1.4	-2.5	18.5	7.7
COC(=O)c1c(C(=O)OC)c(-c2cccc(Cl)c2)n2c1CS(=O)C2 (stereo not given)	-2.4	-8.8	3.0	0.4
COc1ccc(/C=C/C(=O)Nc2cccc(F)c2)cc1S(=O)(=O)N1CCOCC1	50.1*	2.0	-27.0	4.8
CN(C)CCn1c(=O)n(-c2cccc(Cl)c2)c(=O)c2c3c(sc21)CCCCC3	.	.	6.7	.

Assay outcomes (PubChem)
